IL1B secr inh = blocks inflammasome-driven IL-1 beta release. activity change, % at 57.5 µM. actives 4.7% (n = 360,000). THP-1 LPS/ATP IL-1B secretion, AlphaLISA, 16 h; active compounds read low; in the data active means activity change below about -50%; inconclusive means mostly about -30% to -49%; further: on the % scale 0 is the no-effect control and ±100 the full control effect
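Secreted IL-1B measured by AlphaLISA bead assay after 16 h compound exposure of THP-1 cells; compounds (final up to 57.5 uM) added 1 h before LPS (250 ng/mL) and ATP (1.25 mM) stimulation; lower signal means less secretion.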
HepG2 viability = HepG2 cytotoxicity, counter-screen for TGF-b inhibitors | HepG2 CAGA-GFP viability, ATP luminescence, 18 h | Potency, µM (highest dose often 46.1 µM), inactives show at the top dose activity change, negative = cytotoxicity, usual class: cytotoxic | actives 0.76% (n = 410,000); further: potency means the concentration at half of the fitted maximal effect
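HepG2 CAGA-GFP cells (1000/well, DMEM with 1% FBS) received compound, then TGF-beta at 500 pg/mL final, and were incubated 18 hours at 37 degrees C. Viability was read by CellTiter-Glo luminescence. Media-only wells were set as complete cell-killing and DMSO as no toxicity.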
DT40 TDP1 CPT = growth inhibition of DT40 Tdp1-/-;hTDP1 cells with camptothecin (screen for TDP1 inhibitors); Potency, µM (top dose mostly 46.2 µM), for inactives: at the highest dose activity change, negative = growth inhibition, actives largely listed as inhibitors; AID 686979; chicken DT40 Tdp1-/-;hTDP1 cells + 20 nM CPT, ATP luminescence, 48 h; actives 12% (n = 420,000); further: potency means the concentration at half of the fitted maximal effect; on the % scale 0 is the no-effect control and ±100 the full control effect; nearly all actives have a fitted effect of over 55% in size
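Chicken DT40 Tdp1-/- cells stably complemented with human TDP1 were seeded at 400 cells/well in medium containing 20 nM camptothecin, exposed to pin-transferred compounds, and grown at 37 °C for at least 48 hr. Viability was read as ATP luminescence.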
TDP1 block = blocks human tyrosyl-DNA phosphodiesterase 1; Potency, µM (doses to about 130 µM), inactives show at the top dose activity change, negative = inhibition, most hits filed as inhibitors; AID 485290; recombinant TDP1, AlphaScreen DNA substrate cleavage; actives 0.28% (n = 350,000); Q9NUW8; further: potency means the concentration at half of the fitted maximal effect; on the % scale 0 is the no-effect control and ±100 the full control effect; nearly all actives have a fitted effect of over 40% in size
Target sequence (Q9NUW8 whole entry, looked up): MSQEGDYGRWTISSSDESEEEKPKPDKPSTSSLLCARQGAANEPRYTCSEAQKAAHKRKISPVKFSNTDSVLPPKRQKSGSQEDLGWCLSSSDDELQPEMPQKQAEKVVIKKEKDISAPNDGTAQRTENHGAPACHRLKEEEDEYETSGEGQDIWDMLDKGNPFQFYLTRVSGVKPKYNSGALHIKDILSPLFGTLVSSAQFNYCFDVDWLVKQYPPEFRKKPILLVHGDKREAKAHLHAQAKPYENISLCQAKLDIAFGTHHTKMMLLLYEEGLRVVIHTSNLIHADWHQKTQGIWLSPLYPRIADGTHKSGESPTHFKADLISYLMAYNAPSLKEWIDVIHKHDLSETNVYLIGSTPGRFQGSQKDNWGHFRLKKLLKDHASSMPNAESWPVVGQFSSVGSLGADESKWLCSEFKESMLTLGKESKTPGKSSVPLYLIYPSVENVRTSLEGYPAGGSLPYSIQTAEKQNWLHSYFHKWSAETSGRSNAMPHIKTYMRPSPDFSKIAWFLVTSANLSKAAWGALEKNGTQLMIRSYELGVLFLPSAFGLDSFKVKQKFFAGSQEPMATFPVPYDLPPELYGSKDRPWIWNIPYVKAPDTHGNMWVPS
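Steps: enzyme plus compound, 15 min RT; add biotin/phosphotyrosine-FITC oligonucleotide (15 nM final), react 5 min; add donor/acceptor beads (10 ug/ml final), 10 min; read AlphaScreen. Tdp1 at 1 nM final.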
TGFb inhibitor = TGF-b pathway inhibition. HepG2 CAGA-GFP TGF-b/SMAD3 reporter, GFP fluorescence, 18 h; TGF-beta stimulated, 500 pg/mL final. Potency, µM (doses to about 46.1 µM), for inactives: top-dose activity, negative = inhibition, usual class: inhibitors. actives 1.2% (n = 410,000); further: potency means the concentration at half of the fitted maximal effect; on the % scale 0 is the no-effect control and ±100 the full control effect; nearly all actives have a fitted effect of over 65% in size
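HEPG2 CAGA-GFP cells (1000/well, DMEM with 1% FBS) were pre-incubated 2 h at 37 degrees C, given compound by pin tool, then stimulated with TGF-beta at 500 pg/mL final for 18 h before per-cell GFP fluorescence imaging.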
TDP1 cell noCPT = qHTS for Inhibitors of human tyrosyl-DNA phosphodiesterase 1 (TDP1): qHTS in cells in absence of CPT. DT40 Tdp1-/- hTDP1 cells, no CPT, ATP luminescence, 48 h. Potency, µM (top dose mostly 46.2 µM), for inactives: at the top dose activity change, negative = growth inhibition, hits mostly inhibitors. actives 15% (n = 420,000). AID 686978, 2013; further: potency means the concentration at half of the fitted maximal effect; on the % scale 0 is the no-effect control and ±100 the full control effect; nearly all actives have a fitted effect of over 55% in size
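A cellular qHTS used chicken DT40 cells lacking endogenous Tdp1 but carrying stably transfected human TDP1. Compounds were applied without camptothecin, and cell growth kinetics were judged by ATP-dependent luminescence after ≥48 hr.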
Starred values were filed as active, the others as inactive; i = inactive; ? = inconclusive; · = not tested or not shown; ! = repeats disagree; [ ] = remark or other dose. Most compounds without a hit are left out; they make up all but 18% or so of the library. Unless noted, the call rests on the fitted dose curve; in most records, active means well fitted curve in the direction sought with a large enough effect; inconclusive means small, poorly fitted or top-dose-only effect, or another doubt; inactive means no such curve, though single readings can be large; an effect the other way counts as inactive or inconclusive.

SMILES | IL1B secr inh | HepG2 viability | DT40 TDP1 CPT | TDP1 block | TGFb inhibitor | TDP1 cell noCPT
COc1ccc(F)cc1-c1cc(NC(C)=O)c2ncc(-c3cccc(C(F)(F)F)c3)n2c1 | ? | -62% | 29µM* | · | ? | ?
O=[N+]([O-])c1cccnc1Sc1n[nH]c(-c2ccc(Cl)cc2)n1 | ? | -36% | -9% | 6% | -13% | -30%
Cc1cccc2sc(NNC(=O)c3ccc(S(=O)(=O)N4CCc5ccccc5C4)cc3)nc12 | 125 | -34% | 2.6µM* | 4% | 11µM* | 2.3µM*
CC(=O)Nc1ccc(NC(=O)CSc2ccc(-c3sc(C)nc3C)nn2)cc1 | i | 0% | -22% | 2% | -4% | ?
COc1ccccc1N=C(C)C1=C(O)CC(c2ccccc2)CC1=O (centres undefined) | 32 | 1% | 0.52µM* | 2% | 0% | 0.82µM*
Cc1[nH]c2ccccc2c1/C=N/NC(N)=S | -18 | -15% | -5% | 5% | -12% | 7%
CCN1C(=O)C(O)(CC(=O)c2ccccn2)c2ccccc21 (centres undefined) | 29 | -6% | 5.8µM* | 6% | -2% | 5.2µM*
COc1ccc(NC(=O)CC2CC3CCC2C3)cn1 (centres undefined) | -16 | -10% | -7% | 0% | -6% | -6%
O=C(C1CCCN(S(=O)(=O)c2cccs2)C1)N1CCN(c2cccc(Cl)c2)CC1 (centres undefined) | · | -18% | 21µM* | 2% | ? | 15µM*
ClCCCl | · | · | · | 10% | · | ·
CN1CCN(c2ncc3nc(-c4cc(F)cc(F)c4)c(=O)n(Cc4cccs4)c3n2)CC1 | · | · | 3% | · | · | -11%
O=S(=O)(c1ccc(Cl)cc1)N1CCN(c2nc(-c3ccc(Cl)cc3)nc3ccccc23)CC1 | · | -21% | · | 1% | -8% | ·
O=C(c1ccc(N2CCN(C(=O)c3ccc(F)c(F)c3)CC2)cc1)c1cccc(F)c1 | -21 | -8% | 23µM* | 7% | ? | 13µM*
COc1ccccc1N1CCN(C(=O)CSc2nc3ccccc3nc2N2CCCCC2)CC1 | -10 | -10% | ? | · | ? | ?
Cc1ccc2c(c1)c(=O)c(C(=O)c1ccncc1)cn2CC(=O)Nc1ccc(C(C)C)cc1 | · | -19% | -19% | 8% | -16% | -18%
Cc1ccc(OCC(=O)Nc2ccc3c(c2)OCO3)cc1C | -8 | 14% | -6% | 0% | -11% | 26µM*
Cc1cc2nc(-c3ccc(Cl)cc3)c(Cc3ccsc3)n2c(C)c1Br | 18 | · | ? | · | · | ?
Cc1nn(Cc2c(Cl)cccc2Cl)c(C)c1NC(=O)c1cc(C(C)C)on1 | 21 | -25% | 18µM* | 5% | 4% | 21µM*
CCOC(=O)c1ccc(N/C=C/C(=O)c2ccco2)cc1 | -14 | -11% | -21% | 5% | 10% | ?
CN1CCN(C2CN(Cc3cn(Cc4ccc(C(F)(F)F)cc4)nn3)S(=O)(=O)C2)CC1 (centres undefined) | -6 | · | -6% | · | · | 4%
CSc1ncccc1C(=O)OCC(=O)c1ccc(C)s1 | 2 | 2% | -1% | -1% | 25% | -15%
CCN1C(=O)[C@H]2[C@@H](c3ccc(C(F)(F)F)cc3)N[C@]3(CCCN(Cc4ccc(F)cc4)C3=O)[C@H]2C1=O | 2 | -19% | 21µM* | · | -4% | 9.2µM*
Cc1ccn2c(Nc3ccc4c(c3)OCCO4)c(-c3cccs3)nc2c1 | · | -24% | ? | 8% | 8% | ?
CC(=O)NCCCc1ccc(C(=O)COC(=O)CNC(=O)c2ccc3ccccc3c2)cc1 | · | 4% | 0% | 1% | 0% | 3%
Cc1ccc(Oc2ccccc2/C=N/O)cc1 | -16 | -26% | 12µM* | 2% | -1% | 21µM*
SMILES | IL1B secr inh | HepG2 viability | DT40 TDP1 CPT | TDP1 block | TGFb inhibitor | TDP1 cell noCPT
CC(=O)NNC(=S)NC(=O)C(c1ccccc1)c1ccccc1 | 100 | -1% | 8.2µM* | 5% | -24% | 16µM*
CCOc1ccc(S(=O)(=O)NCc2ccc3c(c2)OCO3)cc1NC(C)=O | 12 | -11% | -2% | -18% | ? | 0%
CC(OC(=O)c1ccco1)C(=O)Nc1ccc(C(F)(F)F)cc1 (centres undefined) | -9 | -10% | 10µM* | 0% | -15% | 26µM*
CCc1ccc(CNC(=O)c2ccc3c(c2)NC(=O)C(N2CCOCC2)S3)cc1 (centres undefined) | -6 | -3% | 23µM* | 2% | ? | -57%
COc1cc(C=C2CCCC(=Cc3ccc(OCC4CO4)c(OC)c3)C2=O)ccc1OCC1CO1 (centres undefined) | -105* | -53% | 5.8µM* | · | ? | 3.7µM*
O=C(COC(=O)c1ccc(F)cc1Cl)NC1CCCCCCC1 | 21 | 20% | -12% | -6% | 6% | -22%
CC(=O)Nc1ccc(S(=O)(=O)NCCC(=O)NCC2COc3ccccc3O2)cc1 (centres undefined) | 0 | 0% | 0% | -2% | 3% | -16%
Cc1ccc(C)c(N2CCN(C(=O)C3CCN(c4nc(C)cc(C)n4)CC3)CC2)c1 | -8 | -18% | 15µM* | 7% | -26% | 12µM*
O=[N+]([O-])c1cccc(-c2ccc(SCc3cccnc3)nn2)c1 | -80* | -12% | ? | 6% | 4% | ?
COc1ccc2c(C(=O)NCc3ccc4c(c3)OCO4)c(-c3ccc(S(C)(=O)=O)cc3)sc2c1 | 49 | -3% | 23µM* | 1% | -5% | 16µM*
CCCCC(=O)OC1CCC2C3CCc4cc(O)ccc4C3CC[C@]12C (some centres undefined) | · | · | · | 5% | · | ·
Cc1ccccc1-c1cnc(C(O)c2ccc(F)cc2)[nH]1 (centres undefined) | 19 | -4% | ? | · | -7% | ?
COc1ccc(/C=C/C(=O)OCC(=O)NCCc2ccccc2)c(OC)c1 | 5 | -9% | ? | 1% | -2% | 21µM*
CCN1CCN(CCCN(Cc2ccco2)C(=S)Nc2ccc(Cl)c(C)c2)CC1 | -13 | 11µM* | -15% | 1% | -12% | ?
COc1ccc(CNc2ccnc(-c3ccoc3)n2)c(OC)c1 | · | · | -28% | · | · | -16%
COc1ccc2c(c1)CCc1c(C(=O)Nc3cc(C)n(Cc4ccc(Cl)cc4)n3)noc1-2 | 44 | -18% | ? | 8% | -7% | ?
CCSc1cnn(-c2ccccc2)c(=O)c1Cl | -94* | -3% | 6% | · | -1% | ?
